# PubChem BioAssay (Tox21)
# Values joined by “and” are separate entries in the source; they are usually repeats but may differ in a detail not shown here. Equal values may be shown once. Inconclusive results are not listed. The source holds several records for some structures; these can differ, active in one and inactive in another. Active and inactive are the calls of the source. Calls follow the shape of the full dose curve.
# Assay: Nuclear factor erythroid 2-related factor 2/antioxidant responsive element (Nrf2/ARE) small molecule agonists: luciferase reporter gene qHTS assay in human keratinocytes (AID 1919969); also: nearly all actives have a fitted effect of over 35% in size
# Conditions: KeratinoSens HaCaT ARE-luciferase, luminescence, 24 h; series mostly up to 92.4 µM; activity, positive = activation: at the top concentration
# Description: National Center for Advancing Translational Sciences [NCATS]
# Division of Preclinical Innovation [DPI]
# U.S. Environmental Protection Agency [EPA]
# National Institutes of Environmental Health Sciences [NIEHS]
# National Toxicology Program [NTP]
# U.S. Food and Drug Administration [FDA]
# Oxidative stress has been implicated in the pathogenesis of a variety of diseases ranging from cancer to neurodegeneration. The antioxidant response element (ARE) signaling pathway plays an important role in the amelioration of oxidative stress. The KeratinoSens (Givaudan, Switzerland) is an in vitro test method which quantifies luciferase induction as a measure of activation of Keap1-Nrf2-antioxidationt/electrophile response element (ARE) dependant pathway in HaCaT human keratinocytes stably transfected with a selectable plasmid. The KeratinoSens assay is a cell-based assay with a reporter cell line to detect potential skin sensitizers by their ability to induce the Nrf2/ARE-response. The activation of the report gene under culture conditions can be detected by ONE-Glo Luciferase Assay System (Promega, Madison, WI). This cell line has been used to screen the Tox21 10K compound library to identify agonists that induce oxidative stress. The cytotoxicity of the Tox21 compound library against the KS-ARE cell line was tested in parallel by measuring the cell viability using CellTiter- Fluor assay system (Promega, Madison, WI) in the same wells.
# HaCaT derived cell line KeratinoSens were dispensed at 1,500 cells/5uL/well in 1536-well white wall/solid bottom plates using a Multidrop Combi (ThermoFisher Scientific, Waltham, MA) dispenser. After the assay plates were incubated at 37 C/5% CO2 for 5 h, 23 nL of compounds dissolved in DMSO, positive controls or DMSO only was transferred to the assay plate by a pintool workstation (Kalypsys, San Diego, CA). The plates were incubated at 37 C/5% CO2 for 23 h, followed by addition of 1uL/well of CellTiter-Fluor reagent into the assay plates using a Flying Reagent Dispenser (Aurora Discovery, San Diego, CA) for cell viability readout that measures cytotoxicity. After 1 h incubation at 37 C/5% CO2 the fluorescence intensity was measured using a ViewLux (PerkinElmer, Shelton, CT) plate reader. Then 4uL/well of One-Glo were added using a Flying Reagent Dispenser. After the plates were incubated at room temperature for 30 min, the luminescence intensity in the assay plates was measured using ViewLux plate reader.
# % is scaled to controls: 0 for no effect and ±100 for the full control effect; potency is read from the fitted curve at half-maximal effect.
Structure (SMILES),Potency,"activity, positive = activation"
Cc1cc(Nc2ccc(O)cc2)ccc1N,43.1 µM (active),
CC(=O)c1ccc([N+](=O)[O-])cc1,,20.8% (inactive)
CN1C(C)(C)CC(O)CC1(C)C,,-5.75% (inactive)
CCCCNCCCC,,-8.9% (inactive)
CCCC(C)CC (stereo not given),,-0.489% (inactive)
CC(C)(C)C1CCCCC1=O (stereo not given),,-2.62% (inactive)
CCCCOC(=O)c1ccccc1C(=O)OCC(CC)CCCC (stereo not given),43.3 µM (active),
COc1ccc(CCO)cc1,,-3.78% (inactive)
Cc1ccc(O)c(N)c1,24.4 µM (active),
C=C1CC[C@H]2C[C@@H]1C2(C)C,,11.8% (inactive)
c1coc(Cn2cccc2)c1,,-7.65% (inactive)
CCCC(CC)CCCCCCCN (stereo not given),,0.535% (inactive)
CCc1ccc(C(c2ccc(CC)cc2)C(Cl)Cl)cc1,inactive and 27.3 µM (active),
O=c1[nH][nH]c2ccccc12,62.3 µM (active),
OCc1c[nH]c2ccccc12,61.1 µM (active),
CN1CCN(c2ccccc2/C=C2\SCCN(c3ccc(Cl)c(Cl)c3)C2=O)CC1,,-42.9% (inactive)
CCC(=O)OCCC(C)CCC=C(C)C (stereo not given),,1.75% (inactive)
NS(=O)(=O)c1cc2c(cc1Cl)NC(CSCc1ccccc1)=NS2(=O)=O,,-0.903% [at 42.5 µM] (inactive)
O=C(O)c1c(Cl)ccc(Cl)c1Cl,,-1.98% (inactive)
CC(C)COCC(CN(Cc1ccccc1)c1ccccc1)N1CCCC1 (stereo not given),,-40.8% [at 42.5 µM] (inactive)

Structure (SMILES),Potency,"activity, positive = activation"
Cc1c2ccccc2c(C)c2c1ccc1ccccc12,13.5 µM (active) and 9.69 µM (active),
CC(C)NCC(O)c1cc(O)cc(O)c1 (stereo not given),,2.02% [at 42.5 µM] (inactive)
CC(=O)OCCC(C)CC(C)(C)C (stereo not given),,-9.82% (inactive)
CCN(Cc1cccc(S(=O)(=O)O)c1)c1ccc(C(=C2C=CC(=[N+](CC)Cc3cccc(S(=O)(=O)O)c3)C=C2)c2ccccc2S(=O)(=O)[O-])cc1,,-38.2% [at 42.5 µM] (inactive)
COC(=O)c1ccccc1OC,,-14.7% (inactive)
CCCCc1ccc2nc(NC(=O)OC)[nH]c2c1,4.22 µM (active),
CCCCOC(=O)CCC(C)=O,,-0.272% (inactive)
O=C(O)CCCl,,-15.3% (inactive)
CCC(=O)c1ccc2c(c1)N(CCCN(C)C)c1ccccc1S2,,3% [at 42.5 µM] (inactive)
Nc1ccc(O)c(N)c1,inactive,
CC1(C)[C@H](C(=O)O)N2C(=O)C[C@H]2S1(=O)=O,,-1.55% [at 42.5 µM] (inactive)
CC/C=C\C/C=C\C/C=C\CCCCCCCC(=O)OC,27.3 µM (active),
CC(C)OC(=O)CCC(=O)OC(C)C,,4.07% (inactive)
CC(C)N1C(=O)c2ccccc2C1=O,,7.22% (inactive)
CN(C)CCOC(c1ccccc1)c1ccc(Br)cc1 (stereo not given),,-5.51% [at 42.5 µM] (inactive)
Nc1ccn(C2CO[C@H](CO)O2)c(=O)n1 (stereo not given in full),,4.03% [at 42.5 µM] (inactive)
COc1ccc(OC(F)(F)F)cc1CN[C@H]1CCCN[C@H]1c1ccccc1,,-41.6% (inactive)
CC=O,,-37.8% (inactive)
Nc1ccc2c(c1)CN1C(=O)c3ccccc3C1=N2,0.13 µM (active),
CC(C)(C)c1ccc(OC2CCCCC2O)cc1 (stereo not given),38.6 µM (active),
